This is a sample that favours compounds with a hit; in the whole collection about 10% have one here.
LMNA splice mod: qHTS Assay for Modulators of Lamin A Splicing. HeLa LMNA splicing GFP/RFP minigene ratio, 48 h. Potency, µM (series often up to 46.1 µM), without a hit: at the highest dose ratio change, negative = inhibition, most hits filed as inhibitors. 200,000 compounds, 0.01% hits. AID 1487, 2009; active = well fitted inhibition curve with a large enough effect in the signal ratio, with a control signal flat, not every such curve was filed as active; inconclusive = small, poorly fitted or top-dose-only effect, or effect the other way, or a change in a side signal; the % refers to the signal ratio; note: potency is the fitted concentration of half-maximal effect
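Read-out is the ratio of GFP to DsRed2 object intensity, acquired by 488 nm laser-scanning cytometry on HeLa lamin A-EGFP minigene reporter cells. Compound incubation 48 hrs at 37 °C in Opti-MEM with 2% FBS; DMSO 0.5% final.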
PNC inhibitor: High Content Assay for Compounds that inhibit the Assembly of the Perinucleolar Compartment | PC3M PTB-GFP, PNC prevalence imaging, 16 h; hits give low values | activity change (PNC), negative = inhibition, % at 10 µM | 140,000 compounds, 3.1% hits | AID 2417, 2010;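 active = readout at or below -70, meaning at least 70% loss of cells showing the perinucleolar compartment, a nuclear body marking cancer cells; inconclusive = readout between -30 and a set limit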;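 note: plate controls were DMSO wells for no effect and camptothecin positive control wells for full effect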
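PC3M cells stably expressing PTB-GFP, 750–1000 cells/well, treated 16 h at 37 °C with compound (23 nl of library stock), in duplicate. After paraformaldehyde fixation and Hoechst stain, imaged at 20x; PNC prevalence scored by image analysis.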
KinaseGlo FLuc: Counterscreen for Luciferase (Kinase-Glo TM) Inhibition | Luciferin 4-monooxygenase (Photuris pensylvanica), Q27757 | Kinase-Glo luciferase, ATP luminescence, 8 min | Potency, µM (titrated, usually from 38.3 µM), for the others: top-dose activity change, negative = inhibition, actives largely listed as inhibitors | 200,000 compounds, 0.28% hits | AID 1379, 2008; active = well fitted inhibition curve with a large enough effect; inconclusive = small, poorly fitted or top-dose-only effect; note: potency is the fitted concentration of half-maximal effect; nearly all actives have a fitted effect of over 60% in size
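Light output from Kinase-Glo luciferase with luciferin and 10 uM ATP in 50 mM imidazole pH 7.2, KCl, MgCl2, Tween 20, BSA; compound pin-delivered, 8-min ambient incubation, then luminescence read.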
ALDH1A1 inh: qHTS Assay for Inhibitors of Aldehyde Dehydrogenase 1 (ALDH1A1); Potency, µM (highest dose often 75.3 µM), for the others: at the highest dose activity, negative = inhibition, actives largely listed as inhibitors; 220,000 compounds, 7.3% hits; Aldehyde dehydrogenase 1A1 (Homo sapiens), P00352; Purified ALDH1A1, NADH fluorescence, propionaldehyde substrate; AID 1030, 2008;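 note: potency is the fitted concentration of half-maximal effect; plate controls were no enzyme wells and a reference inhibitor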
HPGD inh: qHTS Assay for Inhibitors of HPGD (15-Hydroxyprostaglandin Dehydrogenase) | 15-hydroxyprostaglandin dehydrogenase [NAD(+)] (Homo sapiens), P15428 | purified HPGD, NADH fluorescence kinetic, PGE2 substrate | Potency, µM, without a hit: at the highest dose activity change, negative = inhibition, hits mostly inhibitors | 150,000 compounds, 4.3% hits; note: potency is the fitted concentration of half-maximal effect
Target sequence (P15428 whole entry, looked up): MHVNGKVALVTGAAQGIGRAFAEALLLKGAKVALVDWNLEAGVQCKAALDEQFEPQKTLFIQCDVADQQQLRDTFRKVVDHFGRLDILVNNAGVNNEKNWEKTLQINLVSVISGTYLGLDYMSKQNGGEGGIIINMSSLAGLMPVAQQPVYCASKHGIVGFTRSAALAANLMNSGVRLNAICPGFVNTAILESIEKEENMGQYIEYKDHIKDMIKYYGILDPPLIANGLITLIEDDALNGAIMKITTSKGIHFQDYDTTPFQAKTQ
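20 nM HPGD preincubated 15 min at room temperature with compound in 50 mM Tris-HCl pH 8, 0.01% Tween 20. Started with 1 mM NAD+ and 30 uM prostaglandin E2; NADH fluorescence (360/450 nm) read 5 times over 30-s intervals, last minus first.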
The depositor's hits bear a star; [ ] = remark or other dose. Unless noted, calls come from the whole dose curve; as a rule, active = well fitted inhibition curve with a large enough effect (not every such curve was filed as active); inconclusive = small, poorly fitted or top-dose-only effect, or another doubt; inactive = no such curve, though single readings can be large or run the other way. Unless noted, % is set by controls: 0 for no effect and ±100 for the full control effect.

Screening Cn1c(=O)n(CCc2ccccc2)c(=O)c2c1nc1n2CCCN1CCc1ccccc1 returned LMNA splice mod inconclusive, PNC inhibitor inconclusive, KinaseGlo FLuc 5%, ALDH1A1 inh 11µM* and HPGD inh -11%.
Screening Cc1cccc(-n2c(N)cc(=O)nc2SCC(=O)Nc2nnc(CC(C)C)s2)c1 returned LMNA splice mod 7%, PNC inhibitor -4, KinaseGlo FLuc 6%, ALDH1A1 inh 8% and HPGD inh -10%.
`Oc1ccc(C(=S)N2CCCCC2)cc1` gave LMNA splice mod -1%, PNC inhibitor inconclusive, KinaseGlo FLuc -4%, ALDH1A1 inh 22µM* and HPGD inh inconclusive.
`COc1ncc2nc(-c3cccs3)c(=O)n(-c3ccccc3)c2n1` gave KinaseGlo FLuc -4%, ALDH1A1 inh inconclusive and HPGD inh inconclusive.
`CCCNC(=S)NCCN1CCCCC1` gave LMNA splice mod -3%, PNC inhibitor 20, KinaseGlo FLuc -2%, ALDH1A1 inh 35µM* and HPGD inh 5%.
Screening CCOC(=O)/C(C#N)=C1/C=CN(c2ccccc2)C=N1 returned LMNA splice mod 15%, PNC inhibitor -10, KinaseGlo FLuc -2%, ALDH1A1 inh inconclusive and HPGD inh -15%.
`CCCOc1ccc(N2C(=O)CC(SC(=N)N3N=C(c4ccccc4)CC3c3ccccc3)C2=O)cc1` (centres undefined) gave KinaseGlo FLuc 2% and ALDH1A1 inh inconclusive.
Screening Cc1cccc(C)c1N(CC(=O)Nc1cccc(N(C)S(C)(=O)=O)c1)S(C)(=O)=O returned LMNA splice mod 8%, PNC inhibitor 31, KinaseGlo FLuc 3%, ALDH1A1 inh 22µM* and HPGD inh -14%.
`COc1ccc(-c2nc3cnc(OC)nc3n(C3CC3)c2=O)cc1` gave KinaseGlo FLuc -7%, ALDH1A1 inh inconclusive and HPGD inh inconclusive.
Screening CCn1c(C(=O)NCc2cccnc2)cc2sc(Cl)cc21 returned LMNA splice mod -4%, PNC inhibitor 43, KinaseGlo FLuc 3%, ALDH1A1 inh -4% and HPGD inh 16µM*.
`O=C(Nc1nc2ccc(F)cc2s1)c1ccccn1` gave KinaseGlo FLuc 11µM* and ALDH1A1 inh -1%.
For CCOC(CNC(=O)c1ccc(N2CCc3ccccc32)c([N+](=O)[O-])c1)OCC the results were LMNA splice mod inconclusive, PNC inhibitor inconclusive, KinaseGlo FLuc -6%, ALDH1A1 inh 10µM* and HPGD inh -19%.
Screening CCC1=C(OC(=O)N(CC)CC)N2C(=O)OC(=NCC3CC3)[C@]2(C)[C@H]2C1=CC[C@H]1C(=O)N(c3ccccc3)C(=O)[C@H]12 returned KinaseGlo FLuc -2%, ALDH1A1 inh -11% and HPGD inh -16%.
`O=Cc1cn(CC(=O)N2CCc3ccccc32)c2ccccc12` gave LMNA splice mod -22%[46 µM], KinaseGlo FLuc 2% and ALDH1A1 inh 18µM*.
`Cc1c(C(=O)OCC(=O)Nc2ccc3c(c2)OCO3)cccc1[N+](=O)[O-]` gave LMNA splice mod -17%, PNC inhibitor 4, KinaseGlo FLuc -1%, ALDH1A1 inh 8.9µM* and HPGD inh -11%.
For CCN(CC)S(=O)(=O)c1ccc(Cl)c(C(=O)Oc2cccnc2)c1 the results were LMNA splice mod 7%, PNC inhibitor 7, KinaseGlo FLuc 0%, ALDH1A1 inh 14µM* and HPGD inh -26%.
For CCOC(=O)COc1ccc(Br)cc1/C=C/c1[nH]c(=O)[nH]c(=O)c1[N+](=O)[O-] the results were LMNA splice mod 248%[46 µM], KinaseGlo FLuc 9% and ALDH1A1 inh inconclusive.
COc1ccc(OC)c(C2C3=C(CC(C)(C)CC3=O)Nc3nnnn32)c1 (centres undefined) was read as LMNA splice mod -5%, PNC inhibitor inconclusive, KinaseGlo FLuc 3%, ALDH1A1 inh 10% and HPGD inh -13%.
Screening S=C(c1ccccc1)N1CCN(C(=S)c2ccccc2)CC1 returned LMNA splice mod -6%, PNC inhibitor 32, KinaseGlo FLuc -1%, ALDH1A1 inh 1% and HPGD inh -2%.

From PubChem
